# Most compounds without a hit are left out; they make up all but 0.98% or so of the library.
# Rv3671c protease: Rv3671c (M. tuberculosis) protease inhibition; inhibition, % at 5.96 µM; hit rate 0.048% among 320,000; P9WHR9; in the data active = inhibition above about 38%;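 also: extracellular domain of Rv3671c used as enzyme; 0% = enzyme with DMSO and 100% = no enzyme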
# Target sequence (P9WHR9 whole entry, looked up, the tested form may be a part): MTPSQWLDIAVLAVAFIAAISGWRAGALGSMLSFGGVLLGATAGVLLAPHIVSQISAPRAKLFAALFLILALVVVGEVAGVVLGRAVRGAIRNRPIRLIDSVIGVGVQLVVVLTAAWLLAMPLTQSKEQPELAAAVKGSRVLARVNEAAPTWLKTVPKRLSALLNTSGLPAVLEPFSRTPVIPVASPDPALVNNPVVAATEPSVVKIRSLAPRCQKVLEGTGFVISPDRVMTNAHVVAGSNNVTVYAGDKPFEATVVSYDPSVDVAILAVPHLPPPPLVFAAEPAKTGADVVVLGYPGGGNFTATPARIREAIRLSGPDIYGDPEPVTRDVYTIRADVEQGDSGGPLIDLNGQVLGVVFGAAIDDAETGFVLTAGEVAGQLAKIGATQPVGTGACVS
# Y pestis TopoI: inhibitors of Yersinia pestis topoisomerase I; Y. pestis Topo-I cleavage product accumulation, plate reader; activity, % at 10 µM; hit rate 0.064% among 360,000; in the data active = activity above about 50%, passing the limit was not always enough; inconclusive = no clear call, values can overlap the other calls
# UGM FP inh: blocks M. tuberculosis UGM enzyme | P9WIQ1 | purified UGM, fluorescence polarization probe displacement | inhibition, % at 10 µM | hit rate 0.06% among 320,000; in the data active = inhibition above about 10%, passing the limit was not always enough; inconclusive = no clear call, values can overlap the other calls
# Mtb betalactam: beta-lactam sensitization of Mtb H37Rv; M. tuberculosis H37Rv growth with meropenem, percent inhibition; inhibition, % at 25 µM; hit rate 0.27% among 330,000; call rule not given here;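 also: growth measured after seven days incubation then overnight dye step; 0% = bacteria only wells and 100% = bacteria with antibiotic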
# PfHsp40 yeast: restores yeast growth despite PfHsp40 toxicity; growth rescue, % at 12.5 µM; AID 504582; hit rate 0.68% among 340,000; S. cerevisiae expressing PfHsp40, growth rescue, ATP luminescence; in the data active = growth rescue above about 28%, passing the limit was not always enough; inconclusive = no clear call, values can overlap the other calls;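 also: yeast W303a lacking pdr1 and pdr3 grown in galactose medium; growth measured after three days at 30 °C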
# FadD28 binding: inhibitors of Mycobacterium tuberculosis FadD28 bisubstrate binding | FadD28 bisubstrate probe binding, fluorescence polarization | inhibition, % at 12.5 µM | hit rate 0.22% among 360,000; in the data active = inhibition above about 8.5%, passing the limit was not always enough; inconclusive = no clear call, values can overlap the other calls
# * hit, by the source's call; ? = inconclusive; . = no result given.
SMILES,Rv3671c protease,Y pestis TopoI,UGM FP inh,Mtb betalactam,PfHsp40 yeast,FadD28 binding
O=C(O)c1ccc(/C=N/N2CCN(c3ccccc3)CC2)cc1,.,-4,-1,-1,0,2
O=C(Oc1cccc(C(=S)N2CCOCC2)c1)c1ccc([N+](=O)[O-])cc1[N+](=O)[O-],2,7,-3,58,44*,-3
CCCCCCCCNS(=O)(=O)CCNCc1ccccc1OC,.,53*,.,.,-1,-1
COc1ccc(OC)c(N2C(=O)NC(=O)/C(=C\c3ccc([N+](=O)[O-])s3)C2=O)c1,-1,-5,2,100,-1,23*
CC(C)C(=O)NNC(=O)CC(=O)Nc1ccccc1C(=O)O,-1,10,-3,-7,40*,-1
Oc1ccccc1Oc1c(F)c(F)nc(N2CCCC2)c1F,8,-4,-1,5,19,21*
COc1ccc(CC(=O)Nc2ccc(OC)nc2)cc1,-8,1,2,-1,-1,-1
N#Cc1c(C#N)c(-c2ccccc2)n(-c2ccc(C(=O)O)cc2)c1N,-4,0,-2,-12,0,12*
CC(=O)c1ccc(OCc2cc(C(=O)N3CC[C@@H]4CCCC[C@H]4C3)no2)cc1,-10,36,0,41,4,-3
CN(c1ccc(OCC(=O)Nc2cc(Cl)ccc2C(=O)O)cc1)S(=O)(=O)c1ccc(F)cc1,-17,-7,4,-1,26*,-18
CC(=O)N(c1ccccc1C)C1CCCC1,6,1,1,-6,1,-3
O=C(Oc1ccc(C(=S)N2CCOCC2)cc1)c1ccc([N+](=O)[O-])cc1[N+](=O)[O-],-7,-3,-1,13,3,0
COc1ccccc1CCC(=O)Nc1cccc(S(=O)(=O)N2CCOCC2)c1,-4,6,0,?,-1,-3
O=C(NCCCNc1ccc(C(F)(F)F)cc1[N+](=O)[O-])c1ccc(Cl)cc1,-2,-9,1,4,471*,-5
CCOc1ccc(Oc2cc(NC(=O)c3ccco3)cc([N+](=O)[O-])c2)cc1,-14,-3,2,-2,0,-1
CCCCC(=O)NC(c1ccco1)c1cc(Cl)c2cccnc2c1O (configuration not stated),0,-1,3,0,360*,-1
O=c1c2cc(Br)ccc2nc(-c2ccc([N+](=O)[O-])cc2)n1O,9,-11,2,97,160*,-3
CCCCC(=O)NC(c1ccccc1)c1ccc2cccnc2c1O (configuration not stated),5,-1,0,3,-1,2
O=C(NCc1cccnc1)c1cc(C2CCCCN2S(=O)(=O)c2cccs2)on1 (configuration not stated),.,6,.,.,.,-5
O=C(C[C@H]1C/C=C\CC[C@H](Cc2ccc(F)cc2)C(=O)O[C@@H](c2ccccc2)CNC1=O)N[C@H](CO)Cc1ccccc1,-7,46,-3,-11,2,0
COc1cc(CNc2nc3ccccc3n2Cc2ccccc2)ccc1O,.,6,.,.,.,0
c1cnc2c(c1)ccc1cccnc12,0,-9,-2,86,57*,-3
O=C(CCN1C(=O)/C(=C\c2ccco2)SC1=S)Nc1ccc(C(=O)O)c(O)c1,-17,-15,1,7,-1,15*
CC(=NNC(=S)Nc1ccccc1)c1ccccn1,.,1,.,.,.,-2
Cc1ccc(Cn2ncc(Cl)c(Cl)c2=O)cc1,4,-1,0,56,1,-1
SMILES,Rv3671c protease,Y pestis TopoI,UGM FP inh,Mtb betalactam,PfHsp40 yeast,FadD28 binding
CC(C)(C)S(=O)N1Cc2cc(C(=O)NCC(F)(F)F)nc(-c3cccc(-c4cccc(F)c4)c3)c2[C@@H]1CCO (some centres not stated),.,.,.,.,.,-1
O=C1C(=Cc2ccc(Br)o2)C(=O)c2ccccc21,0,-31,1,4,7,41*
O=C(NCc1ccc(OC(F)(F)F)cc1)c1cccc2c1C(=O)c1ccc(N3CCCC3)cc1S2(=O)=O,-3,-3,4,6,0,0
CCc1cc(=O)oc2cc(OC(C)C(=O)NCCCn3ccnc3)ccc12 (configuration not stated),-4,2,0,1,0,-5
O=C(NC1CCS(=O)(=O)C1)c1ccc2c(c1)OCO2 (configuration not stated),-7,-5,-1,-11,44*,-3
CCN(c1ccc(NC(=O)CSc2ccc3c(c2)OCCO3)cc1)C(C)C,3,29,-5,-4,0,47*
C[C@@H]1CN([C@H](C)CO)C(=O)CCCn2nncc2CO[C@H]1CN(C)C(=O)c1ccc2ccn(C)c2c1,.,-10,.,.,.,-1
COc1ccc(C(C)(NC(C)=O)c2nc(/C=C/c3ccccc3)cs2)cc1 (configuration not stated),.,25,.,.,.,-1
COc1ccc(N=C2NC(=O)/C(=C/c3ccc(O)c(OC)c3)S2)cc1,6,-19,-1,1,-1,12*
c1ccc(-c2nnc(-c3ccccn3)nc2NC2CCCCC2)cc1,3,21,-2,82,46*,-1
Nc1nc(=O)n(C2OC(CO)C(O)C2O)cc1F (configuration not stated),.,.,.,.,.,-4
O=C(CSc1ccc(-c2ccccn2)nn1)NCc1ccccc1,-1,-9,0,0,270*,-4
Cc1[nH]n(-c2ccccc2)c(=O)c1C(=O)c1ccc(Cl)cc1,-2,-3,2,85,96*,-2
COc1ncnc2c1ncn2CCCNCc1ccccc1,.,0,.,.,.,-2
Cn1cccc1C(=O)NS(=O)(=O)c1ccccc1Cl,5,2,-1,-3,86*,-1
CCOc1ccccc1/C=N/Nc1nc(C)cc(=O)[nH]1,-2,0,-1,-2,0,1
Cc1nc(SCc2ccc(F)cc2)n[nH]1,0,2,-1,3,-1,.
Cc1c(Br)c(=O)oc2c(Br)c(O)ccc12,0,1,2,-10,-1,0
Cc1ccc(CSc2nnc(C(F)(F)F)n2Cc2ccc(F)cc2)cc1,6,26,2,7,38*,-4
Cc1ccc(CNC(=O)c2ccc3c(=O)[nH]c4c(C(=O)NCC5CCCO5)sc(=S)n4c3c2)cc1 (configuration not stated),18,5,0,41,-1,60*
Cc1ccc(Cn2ccc(NC(=O)c3cc(-c4cccs4)on3)n2)cc1,3,87*,-2,2,0,0
O=C(CNc1ccc2ccccc2c1)N/N=C/c1ccc(C(=O)O)cc1,7,0,2,93,1,-1
CCCCCCNC(=O)C(C#N)c1nc2ccccc2nc1N1CCOCC1 (configuration not stated),1,-1,14*,2,0,-2
COc1ccc(CN=Cc2c(C(=O)O)[nH]c3ccccc23)cc1,-1,9,-2,-1,0,-4
